Reference: PubChem BioAssay (NCI)
This is part of a sample that, as a whole, favours compounds with a hit. Of some 83,000 tested, about 20% had one in any assay.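 Growth was measured after 48 h exposure to one concentration of compound in 96-well plates. Values under 10 count as active.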 A number with no mark means an inactive call. Activity calls are given as the source filed them.

Assays:
Experiment in all cases: NCI-60 one-dose screen, 48 h (100 = growth as untreated, 0 = no growth, -100 = all killed)
Conditions in all cases: 10 µM unless noted
SK-MEL-2 melanoma = test system: SK-MEL-2 melanoma
EKVX NSCLC = test system: EKVX NSCLC
SN12C renal = test system: SN12C renal
UO-31 renal = test system: UO-31 renal
TK-10 renal = test system: TK-10 renal
ACHN renal = test system: ACHN renal
CAKI-1 renal = test system: CAKI-1 renal
A498 renal = test system: A498 renal
CCRF-CEM leukemia = test system: CCRF-CEM leukemia
MOLT-4 leukemia = test system: MOLT-4 leukemia

Compound | growth (SK-MEL-2 melanoma) | growth (EKVX NSCLC) | growth (SN12C renal) | growth (UO-31 renal) | growth (TK-10 renal) | growth (ACHN renal) | growth (CAKI-1 renal) | growth (A498 renal) | growth (CCRF-CEM leukemia) | growth (MOLT-4 leukemia)
Clc1ccc2[nH]cc(-c3nc(-c4c[nH]c5ncccc45)cs3)c2c1 | 48.1% | 42.7% | 56.7% | 22.2% | 46.1% | 25.9% | 17.1% | 60.2% | 31.2% | 16.1%
COc1ccc(OC)c(-c2c(C#N)c(-c3ccco3)nc3c2c(-c2ccccc2)nn3-c2ccccc2)c1 | 99.4% | 87.1% | 94.6% | 84.1% | 98% | 96.4% | 82.3% | 98.5% | 94.1% | 96.3%
CC[C@H](CC[C@@H](C)[C@H]1CC[C@H]2[C@@H]3/C(=C/c4cccnc4)C(=O)C4=CC(=O)CC[C@]4(C)[C@H]3CC[C@]12C)C(C)C | 103% | 99% | 86.3% | 65.4% | 112% | 93.9% | 77.9% | 98.3% | 43.4% | 67.5%
N=c1c(S(=O)(=O)c2ccccc2)cc2c(=O)n3ccccc3nc2n1C1CCCC1 | 104% | 78.1% | 87.2% | 50.9% | 82.5% | 86% | 64.6% | -1.39% (active) | 93.6% | 82%
O=C(/C=C\c1ccc2c(c1)OCO2)/C=C/c1ccc2c(c1)OCO2 | 127% | 82.4% | 86.5% | 76.3% | 96.1% | 88.3% | 89.2% | 126% | 31.4% | 35.2%
CNC(=O)c1cc(Oc2ccc3nc(NC(=O)Nc4ccc(Cl)cc4)sc3c2)ccn1 | 81.1% | 53.8% | 62.3% | 62.5% | 62.3% | 64.9% | 94.7% | 117% | 83.2% | 85.4%
CC(C)C[C@@H](NC(=O)[C@@H](Cc1ccccc1)NC(=O)c1cnccn1)B1O[C@H]2[C@H](O)[C@@H](C(=O)NCCCC[C@@H]3NC(=O)[C@@H](Cc4ccccc4)NC(=O)[C@H](CC(=O)O)NC(=O)CNC(=O)[C@H](CCCN=C(N)N)NC3=O)O[C@@H](CN)[C@H]2O1 | -38.5% (active) | -12.6% (active) | -29.5% (active) | -16.4% (active) | -79.1% (active) | -8.22% (active) | -44.2% (active) | -94.5% (active) | 6.17% (active) | 0.435% (active)
CC(=O)OC(C)COc1ccc(-c2ccccc2)cc1 (stereo not given) | 95% | 101% | 104% | 106% | 80.7% | 101% | 94.7% | 92.7% | 99.6% | 100%
CC(=O)c1c(C)[nH]c(-c2nc3ccc(N4CCN(C)CC4)cc3[nH]2)c1-c1ccc(N(C)C)cc1 | 64.3% | 34.5% | 48.2% | 7.2% (active) | -6.31% (active) | 19.8% | 10.3% | 6.38% (active) | 36.3% | 45.5%
Cn1c(=O)c2c(nc(N3CCCC3)n2C)n(C)c1=O | 97.4% | 98.9% | 102% | 93.8% | 85.3% | 106% | 93.8% | 81.9% | 105% | 95.1%
COc1ccc2c(c1)c1nc3cc(C)c(C)cc3nc1n2CCN(C)C | 26.4% | 13.2% | 17% | -24.1% (active) | 39.3% | -11.4% (active) | 4.98% (active) | 45% | 6.67% (active) | 0.921% (active)
CCc1ccccc1NC(=O)c1sc2nc3c(cc2c1N)CCCC3 | 31.8% | 72.9% | 34.9% | 48.9% | 59.5% | 48.2% | 45.6% | 6.65% (active) | 18.3% | 25.4%
CC(=O)Nc1cc(F)cc(C(F)(F)F)c1Cl | 105% | 98% | 105% | 92.8% | 104% | 99.3% | 91.5% | 100% | 102% | 105%
N#CC1=C(N)Oc2c(c(N)nn2-c2ccccc2)C1c1ccc(Cl)cc1 (stereo not given) | 103% | 90.7% | 97.8% | 61.2% | 152% | 93.1% | 86.8% | 97.8% | 101% | 98.8%
C=C(C)[C@@H]1CC[C@]2(C(=O)O)CC[C@]3(C)[C@H](CC[C@@H]4[C@@]5(C)C/C(=C/c6cccc(I)c6)C(=O)C(C)(C)[C@@H]5CC[C@]43C)[C@@H]12 | 11.2% | 24.9% | 31.1% | 23.6% | 29.6% | 30.5% | 11.9% | 22.1% | 25.6% | 13%
O=C1CCN2C(=O)Nc3ccccc3C2C1 (stereo not given) | 110% | 99.8% | 94.2% | 94.1% | 104% | 106% | 89.6% | 120% | 106% | 97.8%
CC(Cc1ccco1)C(=O)NC(N)=O (stereo not given) | 106% | 98% | 103% | 91.6% | 98.7% | 108% | 92.1% | 102% | 98.9% | 98.8%
Nc1c(C(=O)Nc2c(Cl)cccc2Cl)sc2nc3c(cc12)CCCC3 | 75.8% | 102% | 69.6% | 84.3% | 90.2% | 87.7% | 79.3% | 79.7% | 55.1% | 46.9%
CC(=O)OCCCCCCn1c2ccccc2c2c3c(c4c5ccccc5n(C)c4c21)C(=O)N(O)C3=O | 84.6% | 98.6% | 70% | 50% | 80.6% | 74.9% | 4.21% (active) | 52.9% | 34.3% | 10.9%
c1cc(N2CCCC2)c2nc(-c3[nH]ncc3Nc3ncnc4[nH]ccc34)[nH]c2c1 | -42.1% (active) | -31% (active) | -13.7% (active) | -20.3% (active) | -26.4% (active) | -14.6% (active) | -33.2% (active) | -79.5% (active) | 1.97% (active) | 1.93% (active)
C/C(Cc1ccc(Cl)cc1)=C(/c1ccc(Cl)cc1)c1ccc(OCCN2CCCC2)cc1 | 105% | 91.2% | 81.6% | 68.1% | 96.1% | 93.8% | 75.9% | 103% | 66% | 59.7%
Cc1csc(Nc2nc(-c3cccc(Br)c3)nc(C(Cl)(Cl)Cl)n2)n1 | 104% | 22.8% | 78.5% | 49.4% | 49.9% | 0.817% (active) | 21.6% | 31.5% | 91.4% | 80.7%
Nc1c2c(nc3ccc(Cl)cc13)CC(c1ccccc1)CC2=O (stereo not given) | 59% | 40.3% | 61.3% | 57.8% | 79.6% | 47.9% | 44.5% | 49.3% | 43.9% | 51%
O=C1c2cc3c(cc2-c2c1c1ccc(F)cc1c(=O)n2CCCN1CCOCC1)OCO3 | 82.1% | 82.4% | 33.2% | 35.9% | 106% | 4.58% (active) | 17.2% | 59% | 19.6% | 3.65% (active)
O=[N+]([O-])c1ccc(N/N=C(\C(=N/Nc2ccc([N+](=O)[O-])cc2[N+](=O)[O-])c2ccccc2)c2ccccc2)c([N+](=O)[O-])c1 | 95.9% | 108% | 97.5% | 86.4% | -1.75% (active) | 95.7% | 81.1% | 103% | 58.4% | 92.2%
C=C1C(=O)O[C@H]2[C@H]1CC/C(Cn1cc(-c3ccc(OC)cc3)nn1)=C\CC[C@@]1(C)O[C@@H]21 | 61.9% | 85.4% | 0.315% (active) | -86.2% (active) | -84.1% (active) | 6.78% (active) | -4.52% (active) | 31.7% | -32.6% (active) | -32.9% (active)
